Measurements: PubChem BioAssay

System: not listed separately
Assay: small-molecule microarray binders of probe aNog, primary screen, biochemical, biotinylated probe, 635/667 nm fluorescence (AID 1115);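 further: probe is biotinylated aNog protein used at 0.15 µg/mL for 1 h at 4 C; z-score combines 667 nm fluorescence of each spot with its signal to noise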
Settings: higher = more signal

Row | SMILES | composite z-score
1 | CO[C@H]1O[C@H](CO)[C@@H](OC(=O)Nc2ccc(Br)cc2)[C@@H]2OC(=O)[C@@H](Cc3ccccc3)C/C=C/C[C@H](Cc3ccccc3)C(=O)O[C@@H]12 | 1.04
2 | C#CCN(Cc1ccccc1Br)[C@H](/C=C/c1ccccc1)[C@@H](O)Cc1ccccc1 | 0.0108
3 | CCCCCN1CC=CC23O[C@@H]4/C=C\CCCOC(=O)C4[C@H]2C(=O)N(C(C)CO)[C@@H]3C1=O (stereo not given in full) | -0.0057
4 | CCCCCN1CC=CC23O[C@@H]4C=CCCOC(=O)C4[C@H]2C(=O)N(CCCCCCO)[C@@H]3C1=O (stereo not given in full) | -0.316
5 | NC(=O)[C@@]1(Cc2ccccc2)COC(c2ccc(OCCCO)cc2)=N1 | 0.959
6 | COC(=O)[C@@]1(Cc2ccc(OC)cc2)[C@H]2c3cc(C(=O)N4CCCC4)n(CCO)c3C[C@H]2CN1C(=O)c1ccccc1 | 1.85

Target: Torsin-1A-interacting protein 1 (Homo sapiens) (UniProt Q5JTV8)
Sequence (Q5JTV8 whole entry, looked up): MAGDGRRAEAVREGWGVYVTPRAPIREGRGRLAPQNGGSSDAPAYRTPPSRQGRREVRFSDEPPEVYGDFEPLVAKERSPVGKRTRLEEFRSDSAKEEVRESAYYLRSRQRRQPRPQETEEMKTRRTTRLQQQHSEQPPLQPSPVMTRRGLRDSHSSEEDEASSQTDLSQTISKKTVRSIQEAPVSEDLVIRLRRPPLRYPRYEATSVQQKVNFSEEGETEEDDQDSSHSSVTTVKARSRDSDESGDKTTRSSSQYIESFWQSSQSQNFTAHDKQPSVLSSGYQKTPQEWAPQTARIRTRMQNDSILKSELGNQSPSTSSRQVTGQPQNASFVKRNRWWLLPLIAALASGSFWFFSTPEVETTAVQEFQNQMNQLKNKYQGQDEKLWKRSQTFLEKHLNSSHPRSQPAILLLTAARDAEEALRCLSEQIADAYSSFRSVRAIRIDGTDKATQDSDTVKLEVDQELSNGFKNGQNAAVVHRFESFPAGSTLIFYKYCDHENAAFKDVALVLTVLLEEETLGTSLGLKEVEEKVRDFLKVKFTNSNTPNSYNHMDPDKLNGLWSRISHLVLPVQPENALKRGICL
Assay: LAP1 binders from COS7 cell lysate, primary screen, small-molecule microarray, 635/667 nm fluorescence (AID 1116)
Settings: COS7-hLAP1 lysate binding, 635 nm fluorescence, higher = more signal

Row | SMILES | composite z-score
7 | O=C(O)[C@@H]1[C@@H]2C(=O)N(c3ccccc3)C(=O)[C@@H]2C[C@@H]1Sc1ccccc1 | 0.351
8 | CCCCN1CC=CC23O[C@@H]4/C=C\CCC(C)OC(=O)C4[C@H]2C(=O)N(CCCO)[C@@H]3C1=O (stereo not given in full) | -0.318
9 | CN(C)C(=O)[C@]1(CCC(=O)OC(C)(C)C)N=C(c2ccc(OCCCO)cc2)O[C@@H]1c1ccccc1CN=[N+]=[N-] | 2.9
10 | CCCCCC1=C2CNC(C)(C(=O)OC)C=C2C(C)C1=O (stereo not given) | 0.137
11 | CCOC(=O)C[C@H]1[C@H](OC(=O)c2cc3ccccc3oc2=O)[C@@H](NC(=O)c2ccc3ccccc3n2)c2cc(OCCCO)ccc2N1C(=O)Cc1ccc(OC)cc1 | 0.726
12 | CS(=O)(=O)CCOC(=O)C1=CC(CCCO)=CC(c2ccc(CN3CCCC3)cc2)N(Cc2sc3ccccc3c2Cl)C=C1C(=O)OCCS(C)(=O)=O (stereo not given) | 2.83
13 | NC(=O)NCC#Cc1ccc2c(c1)[C@]1(C(=O)N2)[C@H](c2ccccc2OCCO)N2[C@H](c3ccccc3)[C@H](c3ccccc3)OC(=O)[C@H]2[C@@H]1C(=O)NC[C@H](O)c1ccccc1 | 0.395
14 | CC(C)N1C(=O)c2ccccc2[C@@H](C(=O)NCCN2CCOCC2)[C@@H]1c1ccc(CO)cc1 | -0.171
15 | COCCOC(=O)N1C(=O)[C@@]2(c3cc(C#CC4=CCCCC4)ccc31)[C@H](C(=O)Nc1nc3ccccc3s1)[C@H]1C(=O)O[C@H](c3ccccc3)[C@H](c3ccccc3)N1[C@@H]2c1ccc(O)cc1 | 0.666
16 | COc1ccc(CCNC(=O)[C@@]2(Sc3ccc(C)cc3)CC(=O)N(Cc3ccccc3C(F)(F)F)[C@@H]2c2ccc(CO)cc2I)cc1 | 0.357
17 | COc1ccc([Si](C)(C)[C@H]2[C@H](CC(=O)N3CCC[C@H]3CO)O[C@@]3(C(=O)N(Cc4ccc(N5CCOC5=O)cc4)c4ccccc43)[C@@H]2C)cc1 | 0.833
18 | COc1cc(OC)c(C(O)C2C=CC3C(=O)N(Cc4ccccc4)C(=O)C3N2n2cnnc2)cc1Br (stereo not given) | 0.781
19 | [N-]=[N+]=Nc1ccccc1C[C@@]1(C(=O)N2CCOCC2)N=C(c2ccc(OCCCO)cc2)O[C@@H]1c1ccccc1 | 1.43
20 | Cc1ccc(C(C)CC(O)C2C=CC3C(=O)N(c4ccccc4)C(=O)C3N2Nc2ccccc2)o1 (stereo not given) | 0.789
21 | CCOC(=O)C[C@H]1[C@H](OC(=O)c2ccc(C(=O)c3ccccc3)cc2)[C@@H](NC(=O)c2ccc(-c3ccccc3)cc2)c2cc(OCCCO)ccc2N1C(=O)Cc1ccc(OC)cc1 | 0.759
22 | CCOC(=O)C1=C[C@@H](C(C)C)N(S(=O)(=O)c2ccc(C)cc2)[C@H]1c1ccc(C(F)(F)F)cc1 | 0.76
23 | C=C[C@H]1C(C(=O)OCC)=CC[C@@H](c2ccccc2)N1S(=O)(=O)c1ccc(C)cc1 | 0.325
24 | CCCCCCCCCCC(O)C1C=CC2C(=O)N(c3ccccc3)C(=O)C2N1Nc1ccc(C#N)cc1 (stereo not given) | 1.47
25 | O=C1C[C@]2(c3ccc([N+](=O)[O-])cc3)C(=O)N(C3CC3)c3cc(CO)ccc3[C@H]2N1CC12CC3CC(CC(C3)C1)C2 | -0.604
26 | C=C[C@H](C)[C@H](OC(=O)Nc1ccc(SC)cc1)c1ccc(OCCO)cc1 | 1.6
27 | O=C1OCCC=C[C@H]2OC34C=CCN(c5ccc6ccccc6c5)C(=O)[C@H]3N(CCCO)C(=O)[C@@H]4C12 (stereo not given in full) | -1.25
28 | CCCCN1CC=CC23O[C@@H]4/C=C\CCCOC(=O)C4[C@H]2C(=O)N(CCO)[C@@H]3C1=O (stereo not given in full) | 0.0966
29 | COc1cc2c(cc1O)C(c1cccs1)N(Cc1cc3c(cc1Br)OCO3)CC2 (stereo not given) | 1.14
30 | CCCC[C@@H](O)C1=C(COc2ccccc2)C[C@H]2C(=O)N(Cc3ccccc3)C(=O)[C@H]2[C@H]1CO | 0.176
